The nature of test [1]: NCI Yeast Anticancer Drug Screen. Data for the rad50 strain (AID 155).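 Note: 0% = growth of vehicle-only cultures of the same strain.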 Particulars: S. cerevisiae rad50 strain growth inhibition; at 50.0 µM; stronger effect = higher value. A digest of the protocol:
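Growth of the mutant yeast was measured after compound exposure and referenced to vehicle-treated cultures.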

The nature of test [2]: NCI Yeast Anticancer Drug Screen. Data for the mec2-1 strain (AID 157). Particulars: S. cerevisiae mec2-1 strain, at 50.0 µM, stronger effect = higher value. In outline: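 Cells of the genetically defined mec2-1 yeast strain are incubated with test compound. Inhibition of growth is calculated against vehicle-treated controls.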
Test [3] can be described thus: NCI Yeast Anticancer Drug Screen. Data for the sgs1 mgt1 strain (AID 161).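 Note: 0% = growth of cultures given vehicle only.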 Particulars: S. cerevisiae sgs1 mgt1 strain, at 50.0 µM, stronger effect = higher value. A digest of the protocol:
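Test agents were incubated with a DNA-repair-mutant yeast strain. Growth was then read and compared against vehicle-treated controls.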

Test [4] can be described thus: NCI Yeast Anticancer Drug Screen. Data for the cln2 rad14 strain (AID 165).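 Note: 0% = growth equal to vehicle treated cultures.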 The following applies: S. cerevisiae cln2 rad14 strain, at 50.0 µM, stronger effect = higher value. In outline:
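The screen exposed genetically defined yeast (cln2 rad14) to test compounds and scored growth inhibition relative to vehicle-treated controls.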

Test [5] is described as follows: NCI Yeast Anticancer Drug Screen. Data for the bub3 strain (AID 167). The following applies: S. cerevisiae bub3 mutant strain, at 50.0 µM, stronger effect = higher value. A digest of the protocol: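 Whole-cell yeast assay. The mutant strain was incubated with compounds, and growth inhibition was determined by comparison with vehicle-treated cells.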
Test [6] is described as follows: NCI Yeast Anticancer Drug Screen. Data for the mlh1 rad18 strain (AID 175). Particulars: S. cerevisiae mlh1 rad18 strain growth inhibition; at 50.0 µM; stronger effect = higher value. A digest of the protocol:
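Compound-treated yeast growth, normalised to vehicle controls. Strain bears defined DNA repair mutations.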

This is part of a sample that, as a whole, favours compounds with a hit. Of some 79,000 tested, about 15% had one in any assay. Values without a mark were called inactive. Activity calls are given as the source filed them. Cut-off read from the data, not from the text of the source: active = growth inhibition above about 70%; inactive = the rest.

Turning to `CCc1ccc(N=Nc2c(F)c(F)c(N(C)C)c(F)c2F)cc1`, the growth inhibition was -2.4% in test [1]; 7.7% in test [2]; 6.85% in test [3]; 4.1% in test [4]; 1.05% in test [5]; -1.25% in test [6].

Consider `S=C=NCCCCCCCCCCCCN=C=S`, for which the growth inhibition in test [1] was 94.4% (active); in test [2], 89.5% (active); in test [3], 94.2% (active); in test [4] it was 58.5%; in test [5] it was 89.7% (active); in test [6], 94.7% (active).

On to `Cc1nc(N/N=C/c2ccccc2Cl)[nH]c(=O)c1CCO`, for which the growth inhibition is -18.9% in test [1]; -2.8% in test [2]; -17.4% in test [3]; 12.2% in test [4]; -30.2% in test [5]; 4.15% in test [6].

Take `c1ccc2c(c1)ccc1c3ccccc3ccc21`: the growth inhibition in test [1] is 14.5%; in test [2] it was 10.9%; in test [3] it was 13.6%; in test [4] it was 25.6%; in test [5], 24.4%; in test [6], 17.6%.

For the compound `Cc1cc(C)n2ncc(Br)c2n1`, the growth inhibition in test [1] was 26.2%; in test [2], 13.1%; in test [3], 14.2%; in test [4], -35%; in test [5], 12.9%; in test [6], 8.15%.

Turning to `COC(=O)CCNC(C(=O)O)C(C)(C)SCCC(=O)OC` (stereo unspecified), the growth inhibition in test [1] is -18.6%; in test [2], -19.1%; in test [3], -7.9%; in test [4] it was 24.5%; in test [5], 24.5%; in test [6], -20.4%.

As to `Cc1ccccc1N1C(=O)[N+]2(CCCCC2)N=C1[O-]`, the growth inhibition was -11.1% in test [1]; 2.2% in test [2]; -13.3% in test [3]; -42.5% in test [4]; -3.9% in test [5]; -12.6% in test [6].

With `CNC(=O)OCc1c(COC(=O)NC)c(-c2ccc(S(C)(=O)=O)cc2)n(C)c1C`, the growth inhibition in test [1] was 49%; in test [2] it was -3.3%; in test [3] it was -16.2%; in test [4] it was 5.25%; in test [5], -10.1%; in test [6] it was -42%.

Take `C=CCOC(=O)Oc1ccc(Cl)cc1`: the growth inhibition in test [1] is 27.6%; in test [2], -13.9%; in test [3], 23.1%; in test [4], -0.85%; in test [5], -2.7%; in test [6], 28.6%.

With `O=C(O)C1(O)CC(O)C(O)C(O)C1` (stereo unspecified), the growth inhibition is 5.25% in test [1]; -7.05% in test [2]; -0.25% in test [3]; -13.8% in test [4]; 8.55% in test [5]; -0.8% in test [6].

Take `COC(=O)C(C(=O)C(=O)Nc1ccc(Br)cc1)c1nc2ccc(Cl)cc2[nH]c1=O` (stereo unspecified): the growth inhibition was -11% in test [1]; -5.1% in test [2]; 21.9% in test [3]; 7.05% in test [4]; -1.55% in test [5]; 2.8% in test [6].

Turning to `COC(=O)C1=C(C)NC(C)=C(C(=O)OC)C1c1cc2ccccc2n2nnnc12`, the growth inhibition in test [1] was 26.7%; in test [2] it was 11.1%; in test [3], 31.2%; in test [4], -1.75%; in test [5], 7.5%; in test [6] it was 47.4%.

With `O=C(CN1C(=O)c2ccccc2C1=O)OCC(=O)c1ccccc1`, the growth inhibition was 18.9% in test [1]; 12.4% in test [2]; 1.5% in test [3]; 0.4% in test [4]; 12.9% in test [5]; 4.4% in test [6].

Take `OCC1(OC2OC(CF)C(O)C(O)C2O)OC(CF)C(O)C1O` (stereo unspecified): the growth inhibition in test [1] is -1.1%; in test [2] it was 0.75%; in test [3], -5.65%; in test [4], -23.5%; in test [5] it was 3.3%; in test [6] it was 3.85%.

As to `COC(=O)/C(C#N)=C/NC(=S)Nc1ccccc1`, the growth inhibition in test [1] is -48.1%; in test [2] it was -0.85%; in test [3], -44.5%; in test [4] it was 11.2%; in test [5], -26.3%; in test [6], -33.2%.

Regarding `COC(=O)C12OCC34C(CC(C(C)=O)C(C)(CC(=O)O)C3C(O)C1O)OC(=O)C(OC(=O)/C=C(\C)C(C)C)C24` (stereo unspecified), the growth inhibition is 10% in test [1]; 21.3% in test [2]; 0.15% in test [3]; 9% in test [4]; 7.6% in test [5]; 6.95% in test [6].

On to `CN(c1ccccc1)c1ccc([N+](=O)[O-])cc1[N+](=O)[O-]`, for which the growth inhibition in test [1] was 7.4%; in test [2], -1.3%; in test [3], -8%; in test [4], 3.25%; in test [5], 0.8%; in test [6] it was -11.9%.

In the case of `CCCOC1OC(CS(=O)(=O)O)C(OC(C)=O)C(OC(C)=O)C1OC(C)=O` (stereo unspecified), the growth inhibition is 3.25% in test [1]; 3.1% in test [2]; 8.4% in test [3]; 18% in test [4]; 2.4% in test [5]; 5.95% in test [6].

For `C/C(=N\NC(=S)Nc1ccc(C(=O)O)cc1)c1nccc2ccccc12`, the growth inhibition in test [1] is 3.2%; in test [2] it was 1.1%; in test [3] it was 4.2%; in test [4] it was 28.9%; in test [5], 9.75%; in test [6], 7.25%.

As to `O=c1[nH]c(=O)n(COC(CO)CO)cc1-c1ccccc1`, the growth inhibition in test [1] was -24.4%; in test [2] it was -31.8%; in test [3], 2.65%; in test [4], -4.15%; in test [5], -18.4%; in test [6] it was -19.9%.

For `c1ccc(OCCCCN2CCNCC2)cc1`, the growth inhibition in test [1] was 1.85%; in test [2], -14.3%; in test [3] it was 14.3%; in test [4], -10.1%; in test [5] it was 8.3%; in test [6], -10.2%.

The record behind these values is PubChem BioAssay (NCI).
